46 compounds from the supplement of paper PMC9135407 can be followed below.

Several values for one entry are separate records, joined by “and”; a condition that tells them apart may be missing. Identical values can stand only once. Counter-ions that a name gives are not always drawn. In all, about 5,800 compounds went through this assay and about 620 (11%) showed activity. Only a selection was taken, and actives are over-represented in it overall. A number with no mark means an inactive call.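 Rule for the calls: active = score above a cut-off or among the top three wells of a plate; in these data no inactive exceeds 0.85.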 Bounds are passed on as bounds.

This experiment concerns primary human hepatic stellate cells (donor 1). The experiment in a line: scaled lipid accumulation score (0 = DMSO-like, 1 = nortriptyline-like); higher = stronger HSC inactivation (lipid re-accumulation), active = hit call of the paper. To be noted: 48 h.
[1] abbreviates: library stock concentration: 3.33 mM.
Where [2] appears, read: library stock concentration: 10 mM.
Where [3] appears, read: library stock concentration: 1 mM.
The mark [4] stands for this setting: library stock concentration: 4.7 mM.

For `Nc1nccc(-c2c(-c3ccc(F)cc3)ncn2C2CCNCC2)n1`, the “scaled lipid accumulation score” value under setting [1] was at most 0.

Consider `O=S1(=O)c2cccc3cccc(c23)N1CCCN1CCN(c2ccc(F)cc2)CC1` [Fananserin], for which, under setting [2], the “scaled lipid accumulation score” value is 0.048.

On to `CS(=O)(=O)O.N=C(N)SCCc1ccc(OCc2ccc([N+](=O)[O-])cc2)cc1` [KB-R7943 mesylate], for which, under setting [2], the “scaled lipid accumulation score” value is 0.99 (active).

`N=C(N)SCCc1cccc(CCSC(=N)N)c1` [1,3-PBIT (dihydrobromide)]: the “scaled lipid accumulation score” value under setting [3] was at most 0.

For `N=C(N)SCCc1ccc(CCSC(=N)N)cc1` [1,4-PBIT (dihydrobromide)], under setting [3], the “scaled lipid accumulation score” value is 0.049.

For `C=CCNC(N)=S` [Allylthiourea], the “scaled lipid accumulation score” value under setting [1] was at most 0 and the “scaled lipid accumulation score” value under setting [2] is at most -0.001.

On to `C=CCNC(N)=S`, for which the “scaled lipid accumulation score” value under setting [2] was at most 0.

Regarding `CCCCCCCCCCCCCCNC(=O)C1CCCCC1` [N-Cyclohexanecarbonyltetradecylamine], the “scaled lipid accumulation score” value under setting [3] was 0.008.

On to `CC(C)c1noc(N2CCC(COc3ccc(-c4ccc(S(C)(=O)=O)cc4)nc3)CC2)n1`, for which the “scaled lipid accumulation score” value is 0.019 under setting [1] and 0.16 under setting [2].

For the compound `Oc1cc(O)c(Cl)cn1` [Gimeracil], the “scaled lipid accumulation score” value was 0.014 under setting [1] and 0.04 under setting [2].

In the case of `CCCSc1ccc2[nH]c(NC(=O)OC)nc2c1` [Albendazole], the “scaled lipid accumulation score” value was 0.176. In addition, under setting [1], the “scaled lipid accumulation score” value was at most 0. Further, for the setting “library stock concentration: 7.5 mM”, the “scaled lipid accumulation score” value is 0.449 and ≤ 0. Under setting [2], the “scaled lipid accumulation score” value was ≤ -0.027 and 0.562.

Turning to `COC(=O)Nc1nc2ccc(SC(C)C)cc2[nH]1` [Methiazole], the “scaled lipid accumulation score” value is at most 0.

With `CCCSc1ccc2nc(NC(=O)OC)[nH]c2c1` [Albendazole], under setting [2], the “scaled lipid accumulation score” value was 0.892 (active).

On to `O=P(O)(O)O[C@H]1[C@H](O)[C@@H](O)[C@H](OP(=O)(O)O)[C@@H](OP(=O)(O)O)[C@H]1O` [D-myo-Inositol-1,3,4-triphosphate (sodium salt)], for which the “scaled lipid accumulation score” value under setting [3] was at most 0.

On to `CNCCCC1c2ccccc2C=Cc2ccccc21.Cl` [Protriptyline hydrochloride], for which the “scaled lipid accumulation score” value is 1.24 (active). Moreover, the “scaled lipid accumulation score” value under setting [2] is 0.911 (active).

Turning to `CNCCCC1c2ccccc2C=Cc2ccccc21` [Protryptyline hydrochloride], the “scaled lipid accumulation score” value (library stock concentration: 6.7 mM) is 0.698.

Regarding `Nc1nc(OCC2CCCCC2)c2[nH]cnc2n1`, the “scaled lipid accumulation score” value under setting [2] was at most -0.055.

As for `S=P(N1CC1)(N1CC1)N1CC1` [Thiotepa], the “scaled lipid accumulation score” value is, setting by setting: under setting [2], at most -0.027; (library stock concentration: 10.6 mM) at most 0.

With `CCCCCCCCCCCCCCCCOCC(CO)OC(C)=O` (stereo not drawn) [1-Hexadecyl-2-O-acetyl-glycerol], the “scaled lipid accumulation score” value under setting [3] was 0.035.

In the case of `CC(C)N1Cc2cc(S(C)(=O)=O)ccc2N(CCN2CC=C(c3c[nH]c4cc(F)ccc34)CC2)S1(=O)=O`, the “scaled lipid accumulation score” value under setting [2] was 0.137.

Consider `C[C@@]1(C(=O)Nc2ccc(F)nc2)CCCN1c1nc(Nc2cc(C3CC3)n[nH]2)c2cccn2n1`, for which the “scaled lipid accumulation score” value runs as follows: under setting [1], at most 0; under setting [2], 0.177.

As for `CN1CCC(=C2c3ccccc3CC(=O)c3sccc32)CC1.O=C(O)/C=C/C(=O)O` [Ketotifen fumarate], the “scaled lipid accumulation score” value under setting [2] is 0.913 (active).

On to `CN1CCC(=C2c3ccccc3CCc3sccc32)CC1.O=C(O)/C=C\C(=O)O` [Pizotyline], for which the “scaled lipid accumulation score” value under setting [2] was 1.2 (active).

For the compound `NC(=O)N1c2ccccc2CC(=O)c2ccccc21` [Oxcarbazepine], the “scaled lipid accumulation score” value runs as follows: under setting [1], at most 0; (library stock concentration: 7.9 mM) at most 0; under setting [2], ≤ 0 and ≤ -0.027.

Turning to `NC(=O)N1c2ccccc2CC(=O)c2ccccc21` [Trileptal], the “scaled lipid accumulation score” value under setting [2] is at most 0.

In the case of `CN1CCC(=C2c3ccccc3CCc3sccc32)CC1.O=C(O)CC(O)C(=O)O` [Pizotifen Malate], the “scaled lipid accumulation score” value under setting [2] was 1.32 (active).

In the case of `CN1CCC(=C2c3ccccc3CC(=O)c3sccc32)CC1`, the “scaled lipid accumulation score” value under setting [2] was 0.593.

`CN1CCC(=C2c3ccccc3CC(=O)c3sccc32)CC1` [Ketotifen fumarate]: the “scaled lipid accumulation score” value was 0.627. For the same compound, the “scaled lipid accumulation score” value under setting [4] is 0.276. In addition, the “scaled lipid accumulation score” value under setting [2] was 0.172 and 0.737.

As to `CN1CCC(=C2c3ccccc3CCc3sccc32)CC1` [Pizotyline malate], under setting [4], the “scaled lipid accumulation score” value is 0.792.

Take `CN1CCC(=C2c3ccccc3CCc3sccc32)CC1` [Pizotifen malate]: the “scaled lipid accumulation score” value was 0.782.

On to `CN1CCC(=C2c3ccccc3CC(=O)c3sccc32)CC1` [Ketotifen Fumarate], for which the “scaled lipid accumulation score” value is, setting by setting: under setting [1], at most 0; under setting [2], 0.576.

Consider `CN1CCC(=C2c3ccccc3CCc3sccc32)CC1` [Pizotifen Malate], for which the “scaled lipid accumulation score” value under setting [1] was 0.473.

On to `C[C@@]12C[C@@]3(O)O[C@@H](O1)[C@]1(COC(=O)c4ccccc4)[C@H]3C[C@@]12O[C@@H]1O[C@H](CO)[C@@H](O)[C@H](O)[C@H]1O` [Paeoniflorin], for which the “scaled lipid accumulation score” value under setting [1] is at most 0 and the “scaled lipid accumulation score” value under setting [2] was at most 0.

Turning to `COCc1c(C(C)C)nc(C(C)C)c(/C=C/[C@@H](O)C[C@@H](O)CC(=O)O)c1-c1ccc(F)cc1` [Cerivastatin], the “scaled lipid accumulation score” value (library stock concentration: 4.4 mM) was 0.228.

Regarding `COCc1c(C(C)C)nc(C(C)C)c(/C=C/[C@@H](O)C[C@@H](O)CC(=O)O)c1-c1ccc(F)cc1`, the “scaled lipid accumulation score” value under setting [2] was 0.271.

On to `CCCOc1ccc(Br)cc1-c1cc(-c2ccc(Cl)cc2)[nH]c1-c1ccncc1`, for which the “scaled lipid accumulation score” value under setting [2] is 0.006.

In the case of `O=C1NC(=O)c2cc(Nc3ccccc3)c(Nc3ccccc3)cc21`, the “scaled lipid accumulation score” value under setting [2] was 0.353 and 0.003.

`Cc1cccc(-c2nn3c(c2-c2ccnc4ccc(C(N)=O)cc24)CCC3)n1`: the “scaled lipid accumulation score” value is 0.006 under setting [1] and at most 0 under setting [2].

Regarding `O=C(O)CCC/C=C\C[C@@H]1C(=O)C[C@@H](O)[C@@H]1/C=C/[C@@H](O)CC1CCCCC1` [8-iso-16-cyclohexyl-tetranor Prostaglandin E2], the “scaled lipid accumulation score” value under setting [3] is at most 0.

Regarding `CN1CCCC(n2nc(Cc3ccc(Cl)cc3)c3ccccc3c2=O)CC1.Cl` (stereo not drawn) [Azelastine HCl], the “scaled lipid accumulation score” value under setting [2] was 1.09 (active).

Consider `O=C(c1cc(Cc2n[nH]c(=O)c3ccccc23)ccc1F)N1CCN(C(=O)C2CC2)CC1`, for which the “scaled lipid accumulation score” value is at most 0 under setting [1] and at most 0 under setting [2].

As for `O=C(c1cc(Cc2n[nH]c(=O)c3ccccc23)ccc1F)N1CCN(C(=O)C2CC2)CC1` [Olaparib], the “scaled lipid accumulation score” value reads like this: (library stock concentration: 80 uM) at most -0.0005; (library stock concentration: 400 uM) at most -0.0045; (library stock concentration: 2 mM) at most -0.0045; under setting [2], at most -0.0045.

On to `CN1CCCC(n2nc(Cc3ccc(Cl)cc3)c3ccccc3c2=O)CC1` (stereo not drawn), for which the “scaled lipid accumulation score” value under setting [2] is 1.21 (active).

With `COC1CCN(C(=O)c2cc(Cc3n[nH]c(=O)c4ccccc34)ccc2F)CC1`, the “scaled lipid accumulation score” value under setting [1] is at most 0 and the “scaled lipid accumulation score” value under setting [2] is at most -0.001.

In the case of `CN1CCCC(n2nc(Cc3ccc(Cl)cc3)c3ccccc3c2=O)CC1.Cl` (stereo not drawn) [Azelastine hydrochloride], the “scaled lipid accumulation score” value runs as follows: (library stock concentration: 4.8 mM) 0.978 (active); under setting [2], 0.992 (active).

In the case of `CN1CCCC(n2nc(Cc3ccc(Cl)cc3)c3ccccc3c2=O)CC1` (stereo not drawn) [Azelastine HCl], the “scaled lipid accumulation score” value under setting [1] is 0.604.
